Several values for one entry are separate records, joined by “and”; a condition that tells them apart may be missing. Equal entries are not always repeated. Records with an inconclusive call do not appear. Where a call stands in place of a potency, no number is given. Activity calls are given as the source filed them. Unless noted, calls come from the whole dose curve; as a rule, active = well fitted curve in the direction sought with a large enough effect; inconclusive = small, poorly fitted or top-dose-only effect, or another doubt; inactive = no such curve, though single readings can be large; an effect the other way counts as inactive or inconclusive.
What was measured:
[1] = target: Voltage-gated inwardly rectifying potassium channel KCNH2 (Homo sapiens) (UniProt Q12809); experiment: qHTS Assay for Small Molecule Inhibitors of the Human hERG Channel Activity (AID 588834);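 note: lower thallium flux fluorescence means stronger hERG block; nearly all actives have a fitted effect of over 50% in size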; note: potency is the fitted concentration of half-maximal effect
How it was run: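 Blockade is seen as reduced FluxOR thallium-flux fluorescence in U2OS cells expressing hERG from a BacMam construct, in Opti-MEM with 2% FCS. Concentration-response data fitted to the Hill equation for AC50.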

[2] = target: Luciferin 4-monooxygenase (Photinus pyralis) (UniProt P08659); experiment: Biochemical firefly luciferase enzyme assay for NPC (AID 624030);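 note: purified P. pyralis luciferase at 10 nM with luciferin and ATP substrate; series mostly up to about 59 µM; nearly all actives have a fitted effect of over 70% in size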
How it was run: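 Counter-screen for direct inhibition of the luciferase enzyme by approved-drug library compounds, run at 10 nM enzyme in 50 mM Tris acetate (final). Luminescence was read within 5 min of enzyme-buffer addition and normalized to PTC124 versus DMSO (0%).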

[3] = target: Glutaminase kidney isoform, mitochondrial (Homo sapiens) (UniProt O94925); experiment: qHTS for Inhibitors of Glutaminase (GLS): LOPAC Validation (AID 624146);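 note: glutamate product detected by oxidase and peroxidase coupled Amplex red fluorescence gain; series mostly up to about 46 µM; nearly all actives have a fitted effect of over 60% in size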
How it was run: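 Human kidney-isoform GLS in 45 mM KH2PO4 pH 8.2, 0.02% Tween-20, with compound, started with 1mM L-Glutamine (added stock). Glutamate oxidase/HRP/Amplex red coupled fluorescence read at start and after 30 min at RT.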

[4] = qHTS of Trypanosoma Brucei Inhibitors: LOPAC Validation (AID 624147)
How it was run: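 Assay buffer: 50 mM TEA pH 7.2, 100 mM KCl, 10 mM MgCl2, 0.05% BSA, 0.01% Tween-20. Pyruvate kinase from T. brucei plus substrate met compound, then ADP (130 uM final). Luminescence was read post 45 min RT.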

[5] = target: Glucagon-like peptide 1 receptor (Homo sapiens) (UniProt P43220); experiment: qHTS of GLP-1 Receptor Agonists: LOPAC Validation (AID 624148);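 note: higher luminescence signal means agonism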
How it was run: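 HEK293 cells stably co-expressing a cAMP-responsive luciferase reporter and a hypersensitive GLP-1R were plated 12 h at 37 °C and exposed to compounds for 4-6 hr at 37 °C, 5% CO2. Luminescence was read 12 min after adding detection reagent.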

[6] = qHTS of Nrf2 Activators: LOPAC Validation (AID 624149)
How it was run: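 Luminescence read-out of ARE-luciferase activation: AREc32_Fluc cells treated with compounds for 24 hr at 37 deg C, then lysed with Steady-Glo for 30 min at room temperature before reading.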

[7] = HTS Assay for Allosteric Antagonists of the Human D2 Dopamine Receptor: Hit Validation in HTRF (AID 624455);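 note: stable D1 dopamine receptor cell line scored for blocking the D1 response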
How it was run: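 First, antagonism was screened by calcium flux in a force-coupled, inducible Hek293 Trex D2 line challenged with EC80 dopamine. Hits then went into an HTRF assay in cells stably expressing D1, testing inhibition of the D1 response.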

[8] = S16 Schwann cell PMP22 intronic element firefly luciferase assay (AID 624032); note: nearly all actives have a fitted effect of over 30% in size; note: potency is the fitted concentration of half-maximal effect
How it was run: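 Rat S16 Schwann cells stably carrying a PMP22 intronic element-driven Fluc reporter were seeded overnight, then exposed to compounds for 24 h at 37 °C. Luminescence was normalized to PTC124 (positive control) and DMSO (0% activity).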

[9] = S16 Schwann cell PMP22 intronic element beta-lactamase assay (AID 624044; calls by dose curve; note: nearly all actives have a fitted effect of over 15% in size)
How it was run: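 Rat S16 Schwann cells with beta-Lac driven by a PMP22 intronic element, compound-treated 24 h at 37 °C. LiveBLAzer FRET B/G read: 460 nm normalized to potassium clavulanate vs DMSO; 535 nm FRET as viability; concentration-effect curves classified.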

Sequence of Luciferin 4-monooxygenase (Photinus pyralis) (P08659 whole entry, looked up): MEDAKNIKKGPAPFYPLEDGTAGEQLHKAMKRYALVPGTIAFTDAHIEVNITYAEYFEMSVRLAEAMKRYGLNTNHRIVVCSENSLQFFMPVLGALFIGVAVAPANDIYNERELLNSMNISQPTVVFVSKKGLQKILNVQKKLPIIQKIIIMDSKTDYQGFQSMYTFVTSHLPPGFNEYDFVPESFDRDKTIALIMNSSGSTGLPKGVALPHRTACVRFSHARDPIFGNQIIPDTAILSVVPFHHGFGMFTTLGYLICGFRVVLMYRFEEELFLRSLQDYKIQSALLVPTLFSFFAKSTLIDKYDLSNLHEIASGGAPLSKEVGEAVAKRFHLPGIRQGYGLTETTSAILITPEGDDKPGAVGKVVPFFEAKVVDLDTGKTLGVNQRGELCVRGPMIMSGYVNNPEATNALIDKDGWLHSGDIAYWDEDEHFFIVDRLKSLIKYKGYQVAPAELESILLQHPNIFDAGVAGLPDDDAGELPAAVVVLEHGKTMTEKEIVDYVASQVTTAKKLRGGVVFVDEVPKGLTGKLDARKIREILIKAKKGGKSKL
Sequence of Voltage-gated inwardly rectifying potassium channel KCNH2 (Homo sapiens) (Q12809 whole entry, looked up): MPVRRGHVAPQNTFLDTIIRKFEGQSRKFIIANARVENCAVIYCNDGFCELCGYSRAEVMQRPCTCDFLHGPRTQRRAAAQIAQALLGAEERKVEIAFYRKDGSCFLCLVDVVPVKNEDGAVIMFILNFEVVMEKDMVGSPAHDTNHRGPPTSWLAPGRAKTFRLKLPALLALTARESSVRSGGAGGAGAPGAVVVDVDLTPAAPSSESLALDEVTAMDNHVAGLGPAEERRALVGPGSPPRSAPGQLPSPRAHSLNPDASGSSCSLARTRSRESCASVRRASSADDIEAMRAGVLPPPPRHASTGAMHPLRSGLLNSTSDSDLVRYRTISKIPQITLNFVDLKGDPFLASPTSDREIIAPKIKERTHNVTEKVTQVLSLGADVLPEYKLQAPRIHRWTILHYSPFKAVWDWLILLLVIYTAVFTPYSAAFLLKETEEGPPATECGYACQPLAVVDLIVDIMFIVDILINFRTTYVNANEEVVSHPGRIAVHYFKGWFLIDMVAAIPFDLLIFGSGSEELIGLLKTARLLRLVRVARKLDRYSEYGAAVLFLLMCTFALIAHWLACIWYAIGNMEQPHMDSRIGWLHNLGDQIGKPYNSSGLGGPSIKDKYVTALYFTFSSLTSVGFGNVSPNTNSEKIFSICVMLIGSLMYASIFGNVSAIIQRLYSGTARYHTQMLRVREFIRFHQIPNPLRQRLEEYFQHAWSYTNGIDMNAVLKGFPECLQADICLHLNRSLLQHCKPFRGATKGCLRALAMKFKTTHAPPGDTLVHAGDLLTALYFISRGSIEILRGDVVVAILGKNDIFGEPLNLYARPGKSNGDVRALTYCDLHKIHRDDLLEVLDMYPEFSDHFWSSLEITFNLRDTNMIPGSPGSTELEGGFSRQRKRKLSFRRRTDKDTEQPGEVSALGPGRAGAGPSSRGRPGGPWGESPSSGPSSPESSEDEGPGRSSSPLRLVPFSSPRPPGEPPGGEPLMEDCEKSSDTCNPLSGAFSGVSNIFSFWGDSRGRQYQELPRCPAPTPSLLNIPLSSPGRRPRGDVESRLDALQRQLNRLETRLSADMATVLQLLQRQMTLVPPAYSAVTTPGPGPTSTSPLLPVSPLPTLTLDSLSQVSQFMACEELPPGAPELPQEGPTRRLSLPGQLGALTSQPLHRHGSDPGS
Sequence of Glucagon-like peptide 1 receptor (Homo sapiens) (P43220 whole entry, looked up): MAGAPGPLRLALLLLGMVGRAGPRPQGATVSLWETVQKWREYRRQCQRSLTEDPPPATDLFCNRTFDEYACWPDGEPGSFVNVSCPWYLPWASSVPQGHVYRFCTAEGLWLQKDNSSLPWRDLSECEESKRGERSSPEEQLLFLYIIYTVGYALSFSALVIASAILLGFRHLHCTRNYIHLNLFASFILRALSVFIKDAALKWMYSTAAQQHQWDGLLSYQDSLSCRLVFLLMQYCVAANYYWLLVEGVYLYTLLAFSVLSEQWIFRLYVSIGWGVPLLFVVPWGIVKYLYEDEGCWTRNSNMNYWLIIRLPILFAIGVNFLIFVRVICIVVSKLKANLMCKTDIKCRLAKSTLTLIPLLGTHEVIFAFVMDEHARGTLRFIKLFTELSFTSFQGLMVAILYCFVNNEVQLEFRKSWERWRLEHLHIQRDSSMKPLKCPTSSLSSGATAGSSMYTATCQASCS
Sequence of Glutaminase kidney isoform, mitochondrial (Homo sapiens) (O94925 whole entry, looked up, canonical isoform): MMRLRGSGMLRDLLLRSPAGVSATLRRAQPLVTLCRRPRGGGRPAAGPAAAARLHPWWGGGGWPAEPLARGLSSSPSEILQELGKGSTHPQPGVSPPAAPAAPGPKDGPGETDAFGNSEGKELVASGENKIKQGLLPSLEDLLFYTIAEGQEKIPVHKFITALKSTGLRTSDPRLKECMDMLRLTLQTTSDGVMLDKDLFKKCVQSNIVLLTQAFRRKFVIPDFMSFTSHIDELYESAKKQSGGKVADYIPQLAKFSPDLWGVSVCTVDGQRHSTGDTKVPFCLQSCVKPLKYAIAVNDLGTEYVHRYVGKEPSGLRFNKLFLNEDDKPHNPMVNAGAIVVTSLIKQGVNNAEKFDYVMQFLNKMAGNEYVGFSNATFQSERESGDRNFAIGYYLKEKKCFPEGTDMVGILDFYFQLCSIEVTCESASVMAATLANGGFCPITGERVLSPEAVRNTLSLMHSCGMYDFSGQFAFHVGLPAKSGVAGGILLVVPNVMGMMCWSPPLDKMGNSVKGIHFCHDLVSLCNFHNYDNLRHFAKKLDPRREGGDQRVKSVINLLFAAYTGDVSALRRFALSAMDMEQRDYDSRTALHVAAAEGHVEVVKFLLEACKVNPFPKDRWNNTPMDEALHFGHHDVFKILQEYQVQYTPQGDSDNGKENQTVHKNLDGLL

Structure (SMILES)	Potency [1]	Potency [2]	Potency [3]	outcome [4]	outcome [5]	outcome [6]	outcome [7]	Potency [8]	Potency [9]
Nc1cc(=O)[nH]c(N)n1	inactive	inactive	inactive	inactive	inactive	inactive	inactive		
Cc1cc(N)c2ccccc2[n+]1CCCCCCCCCC[n+]1c(C)cc(N)c2ccccc21	inactive	inactive	inactive	inactive	inactive	inactive	inactive	3.46 µM (active)	
Nc1ccc(S(=O)(=O)NC(=O)c2ccccc2)cc1	inactive	inactive						inactive	
CN(C)CCN(Cc1ccccc1)c1ccccn1	12.6 µM (active)	inactive						inactive	inactive
CC(C(O)c1ccc(O)cc1)N1CCC(Cc2ccccc2)CC1 (stereo unspecified)	1.12 µM (active) and 501 nM (active)	inactive	inactive	inactive	inactive	inactive	inactive	25.6 µM (active)	
COCCOC(=O)C1=C(C)NC(C)=C(C(=O)OC/C=C/c2ccccc2)C1c1cccc([N+](=O)[O-])c1 (stereo unspecified)	inactive	inactive	inactive	inactive	inactive	inactive	inactive	7.21 µM (active)	inactive
O=c1[nH]c(=O)c2[nH]c(=O)[nH]c2[nH]1	inactive	inactive						inactive	
CCCCCCCCCCCCCCCC(=O)NCCO	inactive	inactive	inactive	inactive	inactive	inactive	inactive	inactive	inactive
COc1ccc(S(=O)(=O)Nc2nnc(CC(C)C)s2)cc1	inactive	inactive						inactive	
CCCCN1CCCC[C@H]1C(=O)Nc1c(C)cccc1C	inactive	inactive						inactive	inactive
NS(=O)(=O)c1cc2c(cc1Cl)NC(CSCc1ccccc1)=NS2(=O)=O	inactive	inactive						inactive	

Source: PubChem BioAssay (NCATS)
